A number with no mark means an inactive call. Records with an inconclusive call do not appear. A call without a number means that no potency is given here. The source made the active and inactive calls. Unless noted, calls follow the shape of the dose curve; as a rule, active = well fitted curve in the direction sought with a large enough effect in the repeat runs; inconclusive = weak or mixed curves; inactive = no such curve, though single readings can be large; an effect the other way counts as inactive or inconclusive.
What was measured:
[1] = qHTS assay to identify small molecule agonists of the estrogen receptor alpha (ER-alpha) signaling pathway in the presence of an antagonist - cell viability counter screen (AID 1259386);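 also: cells exposed to compounds for 22 h at 37 °C before the viability read; nearly all actives have a fitted effect of over 30% in size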; also: potency is read from the fitted curve at half-maximal effect
Procedure, shortened: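 VM7Luc4E2 cells (endogenous full-length ER-alpha, 4×ERE-luciferase) were held 5 days in phenol red-free medium with 10% charcoal-stripped FBS, plated, then given 10.0nM ICI-182,780 and compounds at 15 concentrations for 22hr at 37C; viability read by CellTiter-Fluor fluorescence.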

[2] = biological target: Progesterone receptor (Homo sapiens) (UniProt P06401); experiment: qHTS assay to identify small molecule agonists of the progesterone receptor (PR) signaling pathway (AID 1346784; calls by dose curve; also: nearly all actives have a fitted effect of over 30% in size)
Chain of Progesterone receptor (Homo sapiens) (P06401 whole entry, looked up): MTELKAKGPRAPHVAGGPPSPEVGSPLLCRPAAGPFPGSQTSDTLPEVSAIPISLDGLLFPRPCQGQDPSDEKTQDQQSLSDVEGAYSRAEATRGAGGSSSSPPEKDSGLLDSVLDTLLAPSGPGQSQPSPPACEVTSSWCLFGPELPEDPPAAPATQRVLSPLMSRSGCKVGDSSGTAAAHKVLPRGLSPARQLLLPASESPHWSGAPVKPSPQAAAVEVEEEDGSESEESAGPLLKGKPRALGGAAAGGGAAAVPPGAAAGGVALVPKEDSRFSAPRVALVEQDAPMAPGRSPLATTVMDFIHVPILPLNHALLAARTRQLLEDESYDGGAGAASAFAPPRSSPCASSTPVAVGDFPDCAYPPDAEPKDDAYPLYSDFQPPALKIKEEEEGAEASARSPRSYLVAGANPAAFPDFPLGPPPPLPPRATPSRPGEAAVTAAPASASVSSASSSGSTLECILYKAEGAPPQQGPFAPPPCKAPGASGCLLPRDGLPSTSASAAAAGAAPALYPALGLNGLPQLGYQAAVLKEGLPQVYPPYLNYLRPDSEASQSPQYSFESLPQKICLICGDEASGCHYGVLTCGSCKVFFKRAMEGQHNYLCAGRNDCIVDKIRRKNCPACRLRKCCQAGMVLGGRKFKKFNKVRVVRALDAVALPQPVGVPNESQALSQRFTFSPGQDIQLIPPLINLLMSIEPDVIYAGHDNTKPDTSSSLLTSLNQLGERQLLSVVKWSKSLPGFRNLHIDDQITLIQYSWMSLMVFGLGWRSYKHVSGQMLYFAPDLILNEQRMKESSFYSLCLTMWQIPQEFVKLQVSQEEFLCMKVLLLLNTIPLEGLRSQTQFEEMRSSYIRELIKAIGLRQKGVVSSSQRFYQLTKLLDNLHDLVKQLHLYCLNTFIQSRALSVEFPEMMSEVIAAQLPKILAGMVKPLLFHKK
Procedure, shortened: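 Using charcoal-stripped serum (2%) to limit endogenous steroids, PR-UAS-bla HEK 293T cells received compounds for 16 hr at 37C after 6 hr plating; beta-lactamase FRET fluorescence was recorded following 2 hr substrate loading at room temperature.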

[3] = qHTS assay to identify small molecule antagonists of the progesterone receptor (PR) signaling pathway - cell viability counter screen (AID 1346798); also: series mostly up to about 92 µM; nearly all actives have a fitted effect of over 50% in size
Procedure, shortened: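 ATP content as viability readout: CellTiter-Glo luminescence, 30 min room temperature, in PR-UAS-bla HEK293T cells after 16 hr compound/R5020 treatment at 37C and 5% CO2.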

[4] = qHTS assay to identify small molecule antagonists of the TGF-beta/Smad signaling pathway - cell viability counter screen (AID 1346824); also: nearly all actives have a fitted effect of over 50% in size
Procedure, shortened: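 Cytotoxicity counter-screen run in the same wells as the beta-lactamase Smad reporter read: CellTiter-Glo luminescence after 30 min at room temperature. HEK 293T SBE-bla cells had 5 hr compound exposure at 37 C with TGF-beta1 (0.25 ng/mL stock).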

[5] = qHTS assay to identify small molecule agonists of the TGF-beta/Smad signaling pathway - cell viability counter screen (AID 1346829); also: top concentration of the series differs between compounds; nearly all actives have a fitted effect of over 45% in size
Procedure, shortened: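 SBE-bla HEK 293T cells plated overnight, compound exposure 5 hr at 37 C. Viability read in the same wells by CellTiter-Glo luminescence after 30 min at room temperature, following the beta-lactamase read.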

[6] = qHTS assay to identify small molecule agonists of the TGF-beta/Smad signaling pathway (AID 1346859; active = well fitted activation curve with a large enough effect in the signal ratio in the repeat runs, not every such curve was filed as active; the % refers to the signal ratio; also: series mostly up to about 77 µM)
Procedure, shortened: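 Stable Smad binding element-beta-lactamase HEK 293T cells; 5 hr compound exposure at 37 C under 5% CO2; 2 hr room-temperature substrate step; fluorescence excited at 405 nm, collected at 460 nm and 530 nm.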

[7] = Human pregnane X receptor (PXR) small molecule agonists, qHTS cell viability counter screen (AID 1346977); also: nearly all actives have a fitted effect of over 50% in size
Procedure, shortened: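 Readout is CellTiter-Fluor fluorescence from PXR-Luc HepG2 cells. Plated cells rested 5hr, then were treated with compounds for 24hr at 37C and 5% CO2, with reagent present during the last hour.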

[8] = Caspase-3/7 induction in HepG2 cells by small molecules, qHTS assay (AID 1346978); also: nearly all actives have a fitted effect of over 15% in size
Procedure, shortened: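 Caspase-3/7 induction was measured by Caspase-Glo 3/7 luminescence (30 min, room temperature) after a 17 hr compound exposure of wild-type HepG2 cells seeded at 2,000 per well and pre-incubated 5 hr.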

[9] = Caspase-3/7 induction in CHO-K1 cells by small molecules, qHTS cell viability counter screen (AID 1346979); also: nearly all actives have a fitted effect of over 35% in size; also: potency is read from the fitted curve at half-maximal effect
Procedure, shortened: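 To flag cytotoxic compounds, treated CHO-K1 wild-type cells were given CellTiter-Fluor at 16hr and read fluorescently after 1hr at 37C; the caspase-3/7 luminescence was measured in these same wells.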

[10] = Caspase-3/7 induction in CHO-K1 cells by small molecules, qHTS assay (AID 1346980); also: nearly all actives have a fitted effect of over 15% in size
Procedure, shortened: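 Luminescent Caspase-Glo 3/7 read (30min, room temperature) quantified apoptosis induction. Cells were wild-type CHO-K1, treated with compound for 17hr at 37 C and 5% CO2.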

[11] = Caspase-3/7 induction in HepG2 cells by small molecules, qHTS cell viability counter screen (AID 1346981); also: series mostly up to about 92 µM; nearly all actives have a fitted effect of over 30% in size
Procedure, shortened: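 Wild-type HepG2 cells (2,000/well) were allowed to settle for 5 hr at 37 C, 5% CO2, then dosed with compounds in DMSO by pin transfer. After 16 hr at 37 C, CellTiter-Fluor was added and fluorescence read 1 hr later.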

[12] = biological target: Nuclear receptor subfamily 1 group I member 2 (Homo sapiens) (UniProt O75469); experiment: Human pregnane X receptor (PXR) small molecule agonists, qHTS assay (AID 1346982); also: nearly all actives have a fitted effect of over 35% in size; also: potency is read from the fitted curve at half-maximal effect
Chain of Nuclear receptor subfamily 1 group I member 2 (Homo sapiens) (O75469 whole entry, looked up): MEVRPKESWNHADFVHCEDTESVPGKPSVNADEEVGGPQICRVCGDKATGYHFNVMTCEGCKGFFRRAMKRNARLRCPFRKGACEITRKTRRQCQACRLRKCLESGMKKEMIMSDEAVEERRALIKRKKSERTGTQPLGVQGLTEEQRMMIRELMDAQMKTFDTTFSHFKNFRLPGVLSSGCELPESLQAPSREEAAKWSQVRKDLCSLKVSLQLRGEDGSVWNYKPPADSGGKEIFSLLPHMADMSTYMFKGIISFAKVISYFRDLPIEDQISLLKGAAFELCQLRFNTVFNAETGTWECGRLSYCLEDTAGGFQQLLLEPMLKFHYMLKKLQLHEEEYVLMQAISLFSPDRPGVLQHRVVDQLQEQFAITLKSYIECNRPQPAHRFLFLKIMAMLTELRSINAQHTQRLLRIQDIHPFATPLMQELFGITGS
Procedure, shortened: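 PXR-Luc HepG2 cells (CYP3A4 promoter-driven luciferase) were seeded in medium with 5% charcoal-stripped FBS, left 5 hr at 37 C, then exposed to compounds in DMSO for 24 hr. Luminescence was read after ONE-Glo addition.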

[13] = biological target: Thyrotropin-releasing hormone receptor (Homo sapiens) (UniProt P34981); experiment: qHTS assay to identify small molecule antagonists of the thyrotropin-releasing hormone receptor (TRHR) signaling pathway (AID 1346877; active = well fitted inhibition curve with a large enough effect in the repeat runs, not every such curve was filed as active; also: series mostly up to about 51 µM)
Chain of Thyrotropin-releasing hormone receptor (Homo sapiens) (P34981 whole entry, looked up): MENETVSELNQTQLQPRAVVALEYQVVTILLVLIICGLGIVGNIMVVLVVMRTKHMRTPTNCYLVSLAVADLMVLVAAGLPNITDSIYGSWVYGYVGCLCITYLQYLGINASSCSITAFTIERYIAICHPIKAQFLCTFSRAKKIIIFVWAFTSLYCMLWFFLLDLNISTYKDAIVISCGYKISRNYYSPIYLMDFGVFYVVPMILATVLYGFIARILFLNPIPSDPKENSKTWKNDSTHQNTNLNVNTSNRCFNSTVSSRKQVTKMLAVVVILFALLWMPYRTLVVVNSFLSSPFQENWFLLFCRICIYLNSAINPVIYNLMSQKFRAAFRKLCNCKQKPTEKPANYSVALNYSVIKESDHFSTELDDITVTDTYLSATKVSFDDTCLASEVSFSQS
Procedure, shortened: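 TRHR-expressing HEK293 cells were seeded, cultured 18 h at 37 °C, then loaded with calcium dye for 2 h. Compounds were pre-incubated 5 min at room temperature before 1 nM TRH (final) was added, and kinetic fluorescence was recorded for 3 min.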

[14] = biological target: Thyrotropin-releasing hormone receptor (Homo sapiens) (UniProt P34981); experiment: qHTS assay to identify small molecule agonists of the thyrotropin-releasing hormone receptor (TRHR) signaling pathway (AID 1346891; calls by dose curve; also: series mostly up to about 58 µM)
Procedure, shortened: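 In 1536-format, 1500 TRHR-Hek293 cells per well grew 18 h, took up calcium dye for 2 h at 37 °C, received compound, and were read kinetically; 15-point titrations, triplicates.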

[15] = biological target: Cytochrome P450 2D6 (Homo sapiens) (UniProt P10635); experiment: Cytochrome P450 Family 2 Subfamily D Member 6 (CYP2D6) small molecule antagonists: luciferase reporter qHTS assay (AID 1671196); also: nearly all actives have a fitted effect of over 50% in size; also: potency is read from the fitted curve at half-maximal effect
Chain of Cytochrome P450 2D6 (Homo sapiens) (P10635 whole entry, looked up): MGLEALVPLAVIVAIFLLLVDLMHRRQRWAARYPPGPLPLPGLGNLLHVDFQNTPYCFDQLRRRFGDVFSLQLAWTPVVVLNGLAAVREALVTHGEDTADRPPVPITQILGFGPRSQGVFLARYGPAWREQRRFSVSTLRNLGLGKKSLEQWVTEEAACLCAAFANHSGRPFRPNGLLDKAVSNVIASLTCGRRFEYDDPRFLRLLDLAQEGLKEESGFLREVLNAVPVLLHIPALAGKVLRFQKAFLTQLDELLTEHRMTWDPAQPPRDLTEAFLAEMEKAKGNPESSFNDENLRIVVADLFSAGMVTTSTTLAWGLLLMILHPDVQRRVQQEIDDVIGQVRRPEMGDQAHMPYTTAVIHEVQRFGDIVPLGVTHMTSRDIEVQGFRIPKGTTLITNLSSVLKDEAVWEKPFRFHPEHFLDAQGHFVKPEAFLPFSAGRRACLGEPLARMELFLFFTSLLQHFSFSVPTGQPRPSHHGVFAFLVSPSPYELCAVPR
Procedure, shortened: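 CYP2D6 enzyme–substrate mix was held with compound for 10 min at room temperature, then NADPH regeneration solution was added and the reaction ran 1 h at room temperature. Luciferin product was detected by luminescence after 20 min with detection reagent.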

[16] = qHTS assay to identify small molecule agonists of the progesterone receptor (PR) signaling pathway - cell viability counter screen (AID 1346799; calls by dose curve; also: nearly all actives have a fitted effect of over 45% in size)
Procedure, shortened: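 Cytotoxicity in PR-bla HEK293T cells: 16 h compound, 37C; CellTiter-Glo added post-FRET read; luminescence after 30 min RT.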

[17] = biological target: Nuclear receptor subfamily 1 group I member 2 (Rattus norvegicus) (UniProt Q9R1A7); experiment: Rat pregnane X receptor (rPXR) activation by small molecules, qHTS assay (AID 1346983); details: rPXR luciferase reporter cells, One-Glo luminescence, 24 h; max activation: stronger effect = higher value; also: nearly all actives have a fitted effect of over 20% in size
Chain of Nuclear receptor subfamily 1 group I member 2 (Rattus norvegicus) (Q9R1A7 whole entry, looked up): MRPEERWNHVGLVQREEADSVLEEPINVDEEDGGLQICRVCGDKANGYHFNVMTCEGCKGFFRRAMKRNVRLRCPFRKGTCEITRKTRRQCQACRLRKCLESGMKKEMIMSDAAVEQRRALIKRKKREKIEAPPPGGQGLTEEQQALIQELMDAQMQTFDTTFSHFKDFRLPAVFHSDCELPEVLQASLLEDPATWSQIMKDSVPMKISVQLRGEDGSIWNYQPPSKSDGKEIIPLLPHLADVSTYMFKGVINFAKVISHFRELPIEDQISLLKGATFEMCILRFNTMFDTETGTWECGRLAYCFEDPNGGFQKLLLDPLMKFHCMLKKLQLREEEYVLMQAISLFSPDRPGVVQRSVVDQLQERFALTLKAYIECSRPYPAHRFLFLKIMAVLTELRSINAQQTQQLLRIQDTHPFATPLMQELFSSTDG
Procedure, shortened: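 Luminescent readout (One-Glo luciferase, 30 min room temperature) followed 24 hr compound treatment at 37 C of rPXR cells plated 2,000 per well and preincubated 5hr; qHTS format with compounds delivered in DMSO.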

[18] = biological target: Nuclear receptor subfamily 1 group I member 2 (Homo sapiens) (UniProt O75469); experiment: CYP3A4 induction through human pregnane X receptor (PXR) by small molecules, qHTS assay (AID 1346984); also: nearly all actives have a fitted effect of over 40% in size; also: potency is read from the fitted curve at half-maximal effect
Procedure, shortened: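 DPX-2 cells (HepG2 co-transfected with PXR and CYP3A4 promoter-luciferase) treated with compounds 24 h at 37C; luciferin-IPA CYP3A4 substrate 3uM final added for 3 h, then One-Glo; luminescence read. qHTS format.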

[19] = biological target: Nuclear receptor subfamily 1 group I member 2 (Homo sapiens) (UniProt O75469); experiment: Human pregnane X receptor (PXR) activation by small molecules, qHTS assay (AID 1346985); also: nearly all actives have a fitted effect of over 40% in size; also: potency is read from the fitted curve at half-maximal effect
Procedure, shortened: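 DPX-2 cells (HepG2 co-transfected with a PXR response element and a CYP3A4-promoter luciferase construct) were seeded at 2,000 per well, rested 5 hr at 37C, then exposed to DMSO-dissolved compounds for 24 hr. Activation was read as luciferase luminescence.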

[20] = biological target: Progesterone receptor (Homo sapiens) (UniProt P06401); experiment: qHTS assay to identify small molecule antagonists of the progesterone receptor (PR) signaling pathway (AID 1346795; active = well fitted inhibition curve with a large enough effect in the signal ratio in the repeat runs, not every such curve was filed as active; the % refers to the signal ratio)
Procedure, shortened: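 Inhibition of R5020-induced (1 nM final) beta-lactamase reporter signal in PR-UAS-bla HEK293T cells was scored by FRET fluorescence after overnight (16 hr) compound treatment.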

## CCC(=O)OC(C)(C)C1CC=C(C)CC1 (configuration not stated)
[1]
  Potency: inactive
[2]
  outcome: inactive
[3]
  Potency: inactive
[4]
  Potency: inactive
[5]
  Potency: inactive
[6]
  outcome: inactive
[7]
  Potency: inactive
[8]
  outcome: inactive
[9]
  Potency: inactive
[10]
  Potency: inactive
[11]
  Potency: inactive
[12]
  Potency: inactive

## CC(C)(C)c1cc(CO)cc(C(C)(C)C)c1O
[1]
  Potency: inactive
[2]
  outcome: inactive
[3]
  Potency: inactive
[4]
  Potency: inactive
[5]
  Potency: inactive
[6]
  outcome: inactive
[13]
  outcome: inactive
[14]
  Potency: inactive
[7]
  Potency: inactive
[8]
  outcome: inactive
[10]
  Potency: inactive
[11]
  Potency: inactive
[15]
  Potency: 72.4 µM (active)

## NCCCN(CCO)CCO
[1]
  Potency: inactive
[2]
  outcome: inactive
[3]
  Potency: inactive
[16]
  Potency: inactive
[4]
  Potency: inactive
[5]
  Potency: inactive
[6]
  outcome: inactive
[14]
  Potency: inactive
[8]
  outcome: inactive
[9]
  Potency: inactive
[11]
  Potency: inactive
[12]
  Potency: inactive

## O=C(O)Cc1cc(I)c(Oc2ccc(O)c(I)c2)c(I)c1
[1]
  Potency: inactive
[2]
  outcome: inactive
[3]
  Potency: inactive
[16]
  Potency: inactive
[4]
  Potency: inactive
[5]
  Potency: inactive
[13]
  outcome: inactive
[14]
  Potency: inactive
[7]
  Potency: inactive
[8]
  outcome: inactive
[9]
  Potency: inactive
[11]
  Potency: inactive
[17]
  max activation: -1.77%

## Nc1nc(N)c2nc(CNc3ccc(C(=O)N[C@@H](CCC(=O)O)C(=O)O)cc3)cnc2n1
[1]
  Potency: inactive
[2]
  outcome: inactive
[3]
  Potency: inactive
[13]
  outcome: inactive
[14]
  Potency: inactive
[8]
  outcome: inactive
[9]
  Potency: inactive
[10]
  Potency: inactive
[11]
  Potency: inactive

## CN1CCN(C2=Nc3ccccc3Sc3ccc(Cl)cc32)CC1
[1]
  Potency: inactive
[2]
  outcome: inactive
[3]
  Potency: inactive
[16]
  Potency: inactive
[4]
  Potency: inactive
[5]
  Potency: inactive
[13]
  outcome: inactive
[14]
  Potency: inactive
[8]
  outcome: inactive
[9]
  Potency: inactive
[10]
  Potency: inactive
[11]
  Potency: inactive
[18]
  Potency: 22.4 µM (active)
[19]
  Potency: 25.1 µM (active)
[15]
  Potency: 15.5 µM (active)

## CC(Cc1cccc(C(F)(F)F)c1)NCCOC(=O)c1ccccc1 (configuration not stated)
[1]
  Potency: inactive
[2]
  outcome: inactive
[3]
  Potency: inactive
[16]
  Potency: inactive
[4]
  Potency: inactive
[5]
  Potency: inactive
[6]
  outcome: inactive
[10]
  Potency: inactive
[11]
  Potency: inactive
[12]
  Potency: inactive
[17]
  max activation: -0.287%
[18]
  Potency: inactive
[19]
  Potency: inactive
[15]
  Potency: 0.0977 µM (active)

## Cc1ccc(C(C)c2ccc(C)c(C)c2)cc1C
[1]
  Potency: inactive
[2]
  outcome: inactive
[3]
  Potency: inactive
[16]
  Potency: inactive
[4]
  Potency: inactive
[5]
  Potency: inactive
[6]
  outcome: inactive
[14]
  Potency: inactive
[7]
  Potency: inactive
[8]
  outcome: inactive
[9]
  Potency: inactive
[11]
  Potency: inactive
[15]
  Potency: inactive

## O=C(O)c1cccc(N(Cc2cccnc2)c2ccc(OC(F)F)c(OC(F)F)c2)c1
[1]
  Potency: inactive
[2]
  outcome: inactive
[3]
  Potency: inactive
[16]
  Potency: inactive
[4]
  Potency: inactive
[5]
  Potency: inactive
[7]
  Potency: inactive
[8]
  outcome: inactive
[9]
  Potency: 68.6 µM (active)
[12]
  Potency: 43.3 µM (active)

## CCOC(=O)C1=NN(c2ccccc2)C(=O)C1
[1]
  Potency: inactive
[2]
  outcome: inactive
[3]
  Potency: inactive
[16]
  Potency: inactive
[4]
  Potency: inactive
[5]
  Potency: inactive
[6]
  outcome: inactive
[14]
  Potency: inactive
[7]
  Potency: inactive
[8]
  outcome: inactive
[9]
  Potency: inactive
[10]
  Potency: inactive
[11]
  Potency: inactive
[15]
  Potency: inactive

## CN1CCC(=C2c3ccccc3C=Cc3ccccc32)CC1
[1]
  Potency: inactive
[2]
  outcome: inactive
[16]
  Potency: inactive
[4]
  Potency: inactive
[5]
  Potency: inactive
[6]
  outcome: inactive
[8]
  outcome: inactive
[10]
  Potency: inactive
[11]
  Potency: inactive
[12]
  Potency: inactive
[15]
  Potency: 2.45 µM (active)

## COC(=O)CSc1cc(N=c2sc(=O)n3n2CCCC3)c(F)cc1Cl
[1]
  Potency: inactive
[2]
  outcome: inactive
[3]
  Potency: inactive
[5]
  Potency: inactive
[8]
  outcome: inactive
[9]
  Potency: inactive
[10]
  Potency: inactive
[11]
  Potency: inactive
[12]
  Potency: inactive
[15]
  Potency: 63.3 µM (active)

## COCCCCCCCCOCCC[Si](C)(O[Si](C)(C)C)O[Si](C)(C)C
[1]
  Potency: 24.3 µM (active)
[20]
  Potency: inactive
[4]
  Potency: inactive
[5]
  Potency: inactive
[6]
  outcome: inactive
[13]
  outcome: inactive
[14]
  Potency: inactive
[8]
  outcome: inactive
[9]
  Potency: 13.7 µM (active)
[10]
  Potency: inactive
[12]
  Potency: 12.2 µM (active)
[15]
  Potency: inactive

## CCCOc1ccc2nc(NC(=O)OC)[nH]c2c1
[1]
  Potency: inactive
[2]
  outcome: inactive
[4]
  Potency: inactive
[5]
  Potency: inactive
[6]
  outcome: inactive
[7]
  Potency: inactive
[8]
  outcome: inactive
[10]
  Potency: inactive
[11]
  Potency: inactive
[12]
  Potency: 3.76 µM (active)
[15]
  Potency: inactive

## CC(=O)OC/C=C/c1ccccc1
[1]
  Potency: inactive
[20]
  Potency: inactive
[16]
  Potency: inactive
[4]
  Potency: inactive
[5]
  Potency: inactive
[6]
  outcome: inactive
[14]
  Potency: inactive
[8]
  outcome: inactive
[9]
  Potency: inactive
[10]
  Potency: inactive
[11]
  Potency: inactive
[12]
  Potency: inactive
[15]
  Potency: inactive

Source: PubChem BioAssay (Tox21)
